aSyn UTR act: Activators working through SNCA 5'UTR binding (MLPCN). AID 1814. activity score, % (tested at 7.5 µM), hits read low. alpha-synuclein 5'UTR reporter, activators screen. 7.1% of 300,000 active; in the data active means activity score below about -60%
Numbers without * were called inactive. Only a sample is shown.

SMILES	aSyn UTR act
O=C(Nc1cnn(Cc2ccccc2)c1)c1nc2ncccn2n1	-66*
CCCNC(=O)c1noc2c1CCc1cc(OC)ccc1-2	-71*
Cc1cnc(C(=O)NCCc2ccc(Cl)cc2)cn1	-114*
C=C(C)C1Cc2cc3ccc(=O)oc3cc2O1 (stereo unspecified)	-65*
COc1ccc(-n2ncc3c(NCc4ccc5c(c4)OCO5)ncnc32)cc1	-109*
Cn1cc(Br)c(C(=O)N/N=C/c2cc3c(cc2Cl)OCO3)n1	-140*
CC(C)(C)N=C1NN=C(c2cc3ccccc3o2)CS1	-74*
c1csc(-c2nc(N3CCCCC3)no2)c1	-137*
c1ccc(OCc2nc(-c3cccs3)no2)cc1	-173*
CN(C)c1ccc(NC(=O)/C=C/c2c(Cl)cccc2Cl)cc1	-80*
O=C(Cc1cc2ccccc2o1)NCc1ccc(F)cc1	-79*
CCOC(=O)N1CCN(C(=O)CCCOc2ccccc2)CC1	-115*
COc1ccc(NC(=O)O/N=C/c2ccccc2)cc1	-140*
COc1ccc(C2CC2C(=O)c2ccccn2)cc1 (stereo unspecified)	-73*
O=C(Nc1ccc2ncccc2c1)c1cccc(Br)c1	-375*
Cc1ccc(-n2ncc3c(SCc4ccccc4)ncnc32)cc1	-180*
O=C(Nc1ccc2c(c1)OCO2)Nc1ccccn1	-86*
O=C(COc1cccc2cccnc12)Nc1nccs1	-85*
COc1ccc(Nc2nc(-c3cc4cccc(OC)c4oc3=O)cs2)cc1	-83*
CC1(C)CC(=O)c2c(nc(SCC(=O)Nc3nsc(-c4ccccc4)n3)c(C#N)c2-c2ccccc2)C1	74
COc1cc(/C=C/c2nc3ccccc3c(=O)[nH]2)ccc1OC(F)F	-195*
CCc1n[nH]c(=S)n1/N=C/c1c(C)nn(-c2ccccc2)c1Cl	106
CC(C)NC(=O)c1cc(-c2ccc(Br)cc2)on1	-124*
C/C(=C\c1ccccc1)C(=O)Nc1ccc(Cl)cn1	-180*
CN(C)c1ccc(-c2nn3c(-c4ccccc4Cl)nnc3s2)cc1	82
SMILES	aSyn UTR act
C[C@H](NC(N)=O)C(=O)Nc1ccc(OCc2ccccc2)cc1	-92*
Cc1csc(NC(=O)CSc2ncc(-c3ccccc3)[nH]2)n1	-97*
Cc1nn(-c2ccccc2)c(Cl)c1/C=N/NC(=O)c1ccnn1C	-108*
CCCCSc1nnc(-c2c[nH]c3ccccc23)n1C	-135*
CC(C)=CC(=O)Nc1nc2ccc([N+](=O)[O-])cc2s1	-83*
O=C(O)COc1ccc(-c2nccc(-c3ccccn3)n2)cc1	72
C/C(=N\Nc1nc2ccc(Cl)cc2o1)c1ccccc1	-66*
O=C(NCCc1ccccc1)c1cccnc1	-99*
COc1ccc(NC(=O)c2csc(Cc3ccccc3)n2)cc1	-110*
CCOC(=O)c1cnc2c(C(=O)OCC)cnn2c1N	-63*
COc1cccc(NC(=O)Nc2ccccc2Br)c1	-120*
COc1ccc2c(n1)Sc1nc3ccccc3nc1N2	-136*
Cc1ccc2c(c1)sc[n+]2Cc1ccccc1	-256*
CCCCCOc1ccc(Br)cc1/C(C)=N/NC1=NCCN1	88
Cc1ccc(C2NNC(=O)C2NC(=O)c2ccccc2)cc1 (stereo unspecified)	-111*
O=C(c1ccco1)N1CCN(Cc2ccccc2Br)CC1	-78*
COCCNc1c(-c2cc3ccc(C)c(C)c3[nH]c2=O)nc2ccccn12	-153*
Cc1ccc(NC(=O)CCc2c(C)nn(-c3ccc(N4CCCCC4)nn3)c2C)cc1	-107*
O=C(Nc1ccc2c(c1)OCCO2)c1cccnc1	-141*
c1ccc(NC2=Nc3ccccc3CS2)cc1	-201*
CCOc1ccc(NC(=O)N2CCC(c3ccc(C)cc3)C2)cc1 (stereo unspecified)	-67*
CCCc1cc(NC(=O)CCl)n(-c2ccccc2)n1	-79*
Cc1cc(C(=O)N/N=C/c2cc(N=Nc3ccccc3)ccc2O)n[nH]1	66
COc1ccc(-c2ccc(-c3nnn(CC(C)=O)n3)cc2)cc1	-189*
Cc1ccc(Nc2c([N+](=O)[O-])ccc3c2=NC2(CCCCC2)N=3)cc1	-68*
SMILES	aSyn UTR act
c1ccc(-c2ccc(-n3ccnc3)cc2)cc1	-81*
COc1ccc2cc(-c3ccccc3)c(=O)oc2c1	-72*
O=C(/C=C/Nc1cccc(F)c1)c1ccco1	-264*
Cn1cnc2c(N/N=C/c3cccs3)ncnc21	-67*
Cn1c(-c2ccc3ccccc3n2)nc2cnccc21	-74*
COC(=O)C(C)N1C(=O)S/C(=C/c2cc(C)n(C(C)C)c2C)C1=O (stereo unspecified)	-127*
Cc1ccccc1NC(=O)c1cccc2nccnc12	-74*
Cc1ccc(OCC(=O)Nc2ccccc2C(N)=O)cc1	-98*
CC(=O)CN1Cc2ccccc2/C1=N\C(=O)Nc1ccccc1	-73*
Cc1ccc(NC(=O)NC(=S)NC(=O)c2ccccc2)cc1	-125*
O=C(Nc1nc(-c2cc(Cl)sc2Cl)cs1)c1cccs1	-158*
O=C(Nc1ccccn1)Nc1ccccc1Cl	-131*
CCc1ccn2cc(-c3ccc4c(c3)OCO4)nc2c1	107
c1ccc(-c2nnc(-c3ccccc3)o2)cc1	-96*
O=C(Nc1ccc2c(c1)OCO2)c1ccc(Br)s1	-240*
COc1ccc(C(=O)Nc2cnc3ccccn3c2=O)cc1	-169*
CCOc1ccc(N2Cc3ccccc3C2)cc1	-120*
Cc1cc(C(=O)Nc2cccc3cccnc23)ccc1[N+](=O)[O-]	-106*
CC(C)Cc1ccc(/C=C/C(=O)N2CCCCC2)cc1	-121*
Cn1c(=O)n(CCOc2ccccc2Cl)c2ccccc21	-99*
COc1ccc(/C=N/Nc2nncc3ccccc23)cc1	67
CCOC(=O)N/N=C\c1ccccc1OC/C=C/c1ccccc1	-95*
Cc1cc(C(=O)Nc2ccc(N3CCOCC3)c(Cl)c2)c(C)o1	-180*
COc1ccccc1NC(=O)Cn1nnc(-c2ccccc2NC(=O)c2cc3ccccc3oc2=O)n1	-119*
CC(=O)N(C)c1ccc(NC(=S)Nc2cccc3ccccc23)cc1	-168*
SMILES	aSyn UTR act
COC(=O)N/N=C\c1ccc(OC/C=C/c2ccccc2)cc1	-95*
CC1(C)Cc2nc3oc4c(=S)nc[nH]c4c3cc2CO1	-64*
CCN(CCn1cccn1)C(=O)CCc1nnc(CCCc2ccccc2)o1	-122*
CCN1CCN(C(=O)c2cc3c(-c4ccc(Cl)cc4)nn(C)c3s2)CC1	-68*
Cc1ccnc(N(C(=O)Nc2ccccc2)C2=NCC(C)(C)S2)c1	-165*
Cc1cc(C(=O)Nc2sc3c(c2C#N)CCC(C)C3)cs1 (stereo unspecified)	-103*
N#Cc1c(NC(=O)c2cnccn2)sc2c1CCCC2	-128*
CCOc1cc(/C=C/C(=O)c2ccc3c(c2)OCCO3)ccc1OCC(=O)N(C)C	-185*
Cc1ccc(/C(N)=N/OC(=O)COc2ccccc2Cl)cc1	-95*
N/C(=N\OC(=O)c1cccc([N+](=O)[O-])c1)c1cccnc1	-189*
O=c1oc2ccccc2cc1-c1csc(Nc2nc3ccc(F)cc3s2)n1	-115*
COc1cc(-c2nc(-c3ccccn3)no2)cc(OC)c1OC	-163*
COc1ccc(C2CC(=O)c3sc(NC(C)=O)nc3C2)cc1 (stereo unspecified)	-75*
Cc1ccc(O)c(-c2cc3ccccc3[nH]2)c1	-131*
C=CCSc1nnc(-c2ccc(Cl)cc2Cl)o1	-78*
CSc1cccc(NC(=O)/C=C/c2ccccc2)c1	-226*
COc1ccccc1OCCSc1nnnn1C1CCCCC1	-81*
COC(=O)c1cccc(NC(=O)NC23CC4CC(CC(C4)C2)C3)c1	-98*
O=C(Nc1cccnc1)c1ccc2ccccc2c1O	-137*
O=C(Nc1ccccc1O)c1cc2cc(Br)ccc2oc1=O	-124*
